Data: PubChem BioAssay AID589 (National Center for Advancing Translational Sciences (NCATS), 2007)
Out of some 59,000 compounds screened, about 6,200 (11%) were called active. Another 9% or so got no clear call; they are omitted. The sample holds actives, similar compounds and a random draw of the others, so the mix is not that of the screen. No stated cut-off is given here; in the data, active means max dye-equivalent concentration above about 10 nM; inconclusive means mostly about 1.1 nM to 9.6 nM; inactive means weaker than that.

assay: qHTS Assay for Spectroscopic Profiling in 4-MU Spectral Region; conditions: compound autofluorescence, 340/450 nm, 4-MU equivalents; active compounds read high
Text: NIH Molecular Libraries Screening Centers Network [MLSCN] NIH Chemical Genomics Center [NCGC] […] Occasionally, the artifactual effect may originate from the compounds own spectral or other biophysical properties which generally tend to track its assay concentration. Pre-screening/profiling the library with respect to the compounds spectral properties should help one exclude false positives early on. While the most informative fluorescent profiling data set is obtained by performing a full excitation and emission scan of each well by using a monochromator-based plate reader, such an approach is practical only on a very limited scale as scanning each well requires long time. An alternative approach, applied here, is to perform plate reader scans using selected excitation and emission wavelength pairs to generate a multidimensional relational database that correlates compound concentration and the respective relative fluorescence intensity at a given wavelength set. A standard curve of 4-methylumbelliferone (4-MU) present on each plate as six-point concentration series, was used to compute a normalized fluorescence response, termed dye-equivalent concentration, for each compound at each concentration.
NCGC Assay Protocol Summary: Buffer: 100 mM Tris buffer, pH 8.0 Dye standard plate: The wells in columns 1 through 4 of a Kalypsys polypropylene 1536-well compound plate were filled with standard solutions of fluorophore corresponding to the spectral region of interest. Solutions of 4-MU were placed in the following wells: A1, B1: 3 mM, A2, B2: 300 uM, A3, B3: 30 uM, A4, B4: zero (DMSO), C1, D1: 3 uM, C2, D2: 900 nM, C3, D3: 300 nM, C4, D4: zero (DMSO). Assay Steps: Six uL of buffer were dispensed to 1536-well Greiner black plates. Compounds and dye standards (23 nL) were transferred via Kalypsys PinTool. The plates were incubated for 15 min at room temperature, and then read on ViewLux (Perkin-Elmer) High-throughput CCD imager using 340 nm and 450 nm excitation and emission filter set. Keywords: NIH Roadmap, MLSCN, MLI, MLSMR, qHTS, NCGC, Fluorescent Profiling, 4MU, 4-MU

Question: Which max dye-equivalent concentration does the source give for Cc1ccc(C)c(NC(=O)C2CC(=O)N(C(C)C)C2)c1 (stereo not given) here?
Answer: inactive

Question: For CCOC(=O)CC1=CC(=O)Nc2ccccc2N1, which max dye-equivalent concentration is on record?
Answer: inactive

Question: For Cc1cccc(Cn2c(N3CCN(c4ccccc4)CC3)nc3c2c(=O)n(C)c(=O)n3C)c1, which max dye-equivalent concentration is on record?
Answer: inactive

Question: For COc1cccc(NC(=O)CN(C)S(=O)(=O)c2ccc(C)cc2)c1, which max dye-equivalent concentration is on record?
Answer: inactive

Question: For CN1[C@H]2CC(OC(=O)[C@@H](CO)c3ccccc3)C[C@H]1[C@H]1O[C@H]12 (stereo not given in full), which max dye-equivalent concentration is on record?
Answer: inactive

Question: For C=CCn1c(SCC(=O)NC23CC4CC(CC(C4)C2)C3)nc(O)cc1=O, which max dye-equivalent concentration is on record?
Answer: inactive

Question: With COC(=O)Cc1nc2ccccc2[nH]1 as the molecule, how does the max dye-equivalent concentration read?
Answer: inactive

Question: Which max dye-equivalent concentration does the source give for COc1ccccc1-c1c(C)nn2c(C)c(C(C)=O)cnc12 here?
Answer: inactive

Question: Which max dye-equivalent concentration does the source give for FC(F)(F)c1cc(-c2cccs2)nc(NCc2ccco2)n1 here?
Answer: 20 nM (active)

Question: Which max dye-equivalent concentration does the source give for Cc1ccc(S(=O)(=O)NCCN2CCOCC2)cc1C here?
Answer: inactive

Question: Which max dye-equivalent concentration does the source give for C=CCn1c(SCC(=O)Nc2nc3ccccc3s2)nnc1-c1ccccc1O here?
Answer: inactive

Question: With CCOC(=O)c1cc2occc2n1CC(=O)NC1CCC(C)CC1 (stereo not given) as the molecule, how does the max dye-equivalent concentration read?
Answer: inactive

Question: For O=C(Cn1nnc(-c2ccccc2)n1)NCc1ccc2c(c1)OCO2, which max dye-equivalent concentration is on record?
Answer: inactive

Question: With CCN1C(=O)C(C(=O)NC(C)c2ccccc2)C2CC1(C)Oc1ccccc12 (stereo not given) as the molecule, how does the max dye-equivalent concentration read?
Answer: inactive

Question: For COC(=O)CCNc1ccc2c(c1)OCCO2, which max dye-equivalent concentration is on record?
Answer: inactive

Question: With O=C(Nc1ccc(F)cc1)c1cccnc1N1CCOCC1 as the molecule, how does the max dye-equivalent concentration read?
Answer: inactive

Question: With COCCn1c(C)cc(C(=O)CSc2ncnc3sc4c(c23)CCC4)c1C as the molecule, how does the max dye-equivalent concentration read?
Answer: inactive

Question: With CCC(=O)Nc1ccc(C(=O)CSc2nnc(CNc3ccc(Cl)cc3)o2)cc1OC as the molecule, how does the max dye-equivalent concentration read?
Answer: inactive

Question: Which max dye-equivalent concentration does the source give for O=C(Nc1cccc(-c2nnc(-c3ccccc3)o2)c1)C1CCCO1 (stereo not given) here?
Answer: inactive

Question: For COc1cccc(CN2C(=O)CCC2(C)C(=O)NC2CCCCCC2)c1 (stereo not given), which max dye-equivalent concentration is on record?
Answer: inactive

Question: With COC(=O)c1ccccc1NC(=O)c1ccccc1NS(C)(=O)=O as the molecule, how does the max dye-equivalent concentration read?
Answer: inactive

Question: With Cn1c(=O)c(-c2ccccc2)nc2cnc(N3CCNCC3)nc21 as the molecule, how does the max dye-equivalent concentration read?
Answer: 270 nM (active)

Question: Which max dye-equivalent concentration does the source give for CCC(c1nnnn1C1CCCC1)N(Cc1cccs1)Cc1cc2cccc(C)c2[nH]c1=O (stereo not given) here?
Answer: inactive

Question: Which max dye-equivalent concentration does the source give for CCc1ccc(NC(=O)CSc2nnc(-c3cnccn3)n2Cc2ccco2)cc1 here?
Answer: inactive

Question: With COc1ccc(S(=O)(=O)Nc2ccc3c(c2)OCO3)cc1Cl as the molecule, how does the max dye-equivalent concentration read?
Answer: inactive

Question: For CCn1c(COc2ccc(OC)cc2)nnc1SCC(=O)Nc1cc(OC)ccc1OC, which max dye-equivalent concentration is on record?
Answer: inactive

Question: For CCOc1ccccc1C(=O)NCCCn1ccnc1, which max dye-equivalent concentration is on record?
Answer: inactive

Question: With Cc1ccc2c(c1)c1ncnc(N3CCc4ccccc4C3)c1n2C as the molecule, how does the max dye-equivalent concentration read?
Answer: 140 nM (active)

Question: For O=C(NCc1ccccn1)c1c(O)c2c([nH]c1=O)CCCC2, which max dye-equivalent concentration is on record?
Answer: inactive

Question: Which max dye-equivalent concentration does the source give for CC(C)NC(=O)N1CCCC2(CCN(C(=O)c3cccn3C)CC2)C1 here?
Answer: inactive

Question: With CCOC(=O)C1=C(CNC2CCCCC2)NC(=O)NC1c1cc(C)ccc1C (stereo not given) as the molecule, how does the max dye-equivalent concentration read?
Answer: inactive

Question: Which max dye-equivalent concentration does the source give for COC(=O)c1c(NC(=O)CSc2nncs2)sc2c1CCCCC2 here?
Answer: inactive

Question: Which max dye-equivalent concentration does the source give for COc1ccc(OC)c(C(=O)CSc2nnc(-c3cccs3)o2)c1 here?
Answer: 150 nM (active)

Question: For O=C(NCc1ccco1)c1nc2ncccn2n1, which max dye-equivalent concentration is on record?
Answer: inactive

Question: With COc1ccc2nc(NC(=O)c3ccc(Br)s3)sc2c1 as the molecule, how does the max dye-equivalent concentration read?
Answer: 460 nM (active)

Question: Which max dye-equivalent concentration does the source give for CC(=O)c1c(C)n(-c2ccc(N(C)C)cc2)c2ccc(OCC(N)=O)cc12 here?
Answer: inactive

Question: For COc1ccc(OC)c(C2N(c3ccccn3)C(=O)C3CCCN32)c1 (stereo not given), which max dye-equivalent concentration is on record?
Answer: inactive

Question: Which max dye-equivalent concentration does the source give for COc1ccc2[nH]c3ccc(OC)cc3c2c1 here?
Answer: 200 nM (active)

Question: Which max dye-equivalent concentration does the source give for CCCCCOC(=O)NCCOC(=O)Nc1ccc(C(=O)OCC)cc1 here?
Answer: inactive

Question: Which max dye-equivalent concentration does the source give for C=CCn1c(N)c(C(=O)OCC(C)C)c2nc3ccccc3nc21 here?
Answer: 3300 nM (active)

Question: Which max dye-equivalent concentration does the source give for COc1ccc(CNC(=O)c2cc3c(=O)n4ccccc4nc3n(CC3CCCO3)c2=N)cc1 (stereo not given) here?
Answer: 270 nM (active)

Question: With COCCCNC(=O)CSc1nc2ccc(N3CCOCC3)cc2c(=O)n1CCc1ccccc1 as the molecule, how does the max dye-equivalent concentration read?
Answer: 54 nM (active)

Question: With C[N+](C)(CCCCCC[N+](C)(C)CCCN1C(=O)c2cccc3cccc(c23)C1=O)CCCN1C(=O)c2cccc3cccc(c23)C1=O as the molecule, how does the max dye-equivalent concentration read?
Answer: 260 nM (active)

Question: With CCNS(=O)(=O)c1ccc(NC(=O)Nc2cccc(C(F)(F)F)c2)cc1 as the molecule, how does the max dye-equivalent concentration read?
Answer: inactive

Question: With COc1ccc(OC)c(NC(=O)CN2CCN(C(=O)c3ccco3)CC2)c1 as the molecule, how does the max dye-equivalent concentration read?
Answer: inactive

Question: Which max dye-equivalent concentration does the source give for CCOC(=O)N1CCN(C(=O)Cc2ccc(-n3c(=S)[nH]c4ccccc4c3=O)cc2)CC1 here?
Answer: inactive

Question: For CS(=O)(=O)N(Cc1nc2sc3c(c2c(=O)[nH]1)CCCC3)C1CCCCC1, which max dye-equivalent concentration is on record?
Answer: 34 nM (active)

Question: Which max dye-equivalent concentration does the source give for COc1ccc(C2C(C(=O)Nc3ccccc3OC)=C(C)Nc3nnnn32)c(OC)c1 (stereo not given) here?
Answer: inactive

Question: With CCCCCOC(=O)C1=C(C)Nc2nnnn2C1c1ccc(OC)c(OC)c1OC (stereo not given) as the molecule, how does the max dye-equivalent concentration read?
Answer: inactive

Question: With Cc1c(C)c2cc3c4c(oc3c(C)c2oc1=O)CCCC4 as the molecule, how does the max dye-equivalent concentration read?
Answer: 30 nM (active)

Question: For CCN(CC)S(=O)(=O)c1ccc2[nH]cc(C(=O)NCCc3ccccc3)c(=O)c2c1, which max dye-equivalent concentration is on record?
Answer: inactive

Question: Which max dye-equivalent concentration does the source give for CC1(C)CC(=O)c2sc(N)nc2C1 here?
Answer: inactive

Question: Which max dye-equivalent concentration does the source give for CCOc1ccc(NCCC(=O)c2ccc3c(c2)OCO3)cc1 here?
Answer: inactive

Question: With CCN(CCCCOC(=O)c1ccc(OC)c(OC)c1)C(C)Cc1ccc(OC)cc1 (stereo not given) as the molecule, how does the max dye-equivalent concentration read?
Answer: inactive

Question: For O=C(COC(=O)C12CC3CC(CC(C3)C1)C2)NCc1ccco1, which max dye-equivalent concentration is on record?
Answer: 23 nM (active)
